Bioassay records: PubChem BioAssay, The Scripps Research Institute Molecular Screening Center
MOR-DOR inv ag: inverse agonists of MOR-DOR heterodimerization, primary screen, cell-based, luminescence | hit rate 0.21% among 340,000 | Mu-type opioid receptor (Homo sapiens) + Delta-type opioid receptor (Homo sapiens), … | inhibition, % at 9.3 µM | cell-based MOR-DOR heterodimer luminescence, inverse agonism; in the data active = inhibition above about 22%, passing the limit was not always enough
HTR5A ag ctr: HTR5A agonists in luminescence cell assay, primary screen, counter-screen for OPRM1-OPRD1 heterodimer agonist project, full-deck HTS; cell-based; activation, % at 9.3 µM; hit rate 0.61% among 340,000; AID 504692, 2011; in the data active = activation mostly above about 9.5%, no sharp cut-off; inactive = mostly below about 7.6%
Target sequence (P47898 whole entry, looked up): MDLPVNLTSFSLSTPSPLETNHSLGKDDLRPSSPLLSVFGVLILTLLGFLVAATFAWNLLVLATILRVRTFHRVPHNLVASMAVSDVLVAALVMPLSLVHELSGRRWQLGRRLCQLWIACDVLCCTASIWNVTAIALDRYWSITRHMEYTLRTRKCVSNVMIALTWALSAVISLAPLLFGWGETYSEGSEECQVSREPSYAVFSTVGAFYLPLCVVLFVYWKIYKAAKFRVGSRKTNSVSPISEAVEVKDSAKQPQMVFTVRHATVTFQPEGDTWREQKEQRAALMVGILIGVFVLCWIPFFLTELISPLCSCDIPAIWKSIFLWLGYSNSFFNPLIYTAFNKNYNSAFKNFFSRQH
HTR5A inv ag: HTR5A inverse agonists in luminescence cell assay, primary screen, counter-screen for OPRM1-OPRD1 heterodimer inverse agonist project, full-deck HTS | 5-hydroxytryptamine receptor 5A (Homo sapiens), P47898 | HTR5A cell line, inverse agonism | inhibition, % at 9.3 µM | hit rate 0.083% among 340,000; in the data active = inhibition mostly above about 23%, no sharp cut-off; inactive = mostly below about 18%
OPRM1-OPRD1 ag: agonists of OPRM1-OPRD1 heterodimerization, primary screen, cell-based, luminescence | Mu-type opioid receptor (Homo sapiens) + Delta-type opioid receptor (Homo sapiens), … | cells | activation, % at 9.3 µM | hit rate 0.3% among 340,000 | AID 504326, 2011; in the data active = activation above about 18%
A number is an active result; i = inactive. Only some compounds are listed: those with a hit (about 1.1% of all), similar ones and a draw of the others.

SMILES | MOR-DOR inv ag | HTR5A ag ctr | HTR5A inv ag | OPRM1-OPRD1 ag
COc1ccc(NC(C)=O)cc1S(=O)(=O)NCCc1ccccn1 | i | i | i | i
CC(C)C[C@H]1CN=C(Nc2ccccc2)N1CCc1cccc(F)c1 | i | i | i | i
COc1cc(C(C)=O)cc(OC)c1O | i | i | i | i
Cc1cccc(C)c1NC(=O)CNC(=O)C(Cc1ccccc1)NC(=O)c1ccccc1 (configuration not stated) | i | 13 | i | i
CCOC(=O)c1sc(N/N=C/c2cccc(C)c2)nc1C | i | i | i | i
Cc1ccc(C)c(NC(=O)CN(C)C(=O)c2oc3c(Cl)cccc3c2C)c1 | i | i | i | i
CC(=O)c1cc(-c2ccccc2)n(CC(=O)N2CCCCC2)c1C | i | 12 | i | i
Cc1ccc(C(=O)NC(=S)Nc2ccc(Oc3ccc(Cl)cc3)cc2)cc1 | i | i | i | i
CN1C(=O)C(O)(CC(=O)/C=C/c2ccco2)c2ccccc21 (configuration not stated) | i | 9.6 | i | i
COc1ccc(/C=N\NC(=O)c2ccc(Cn3cc(Br)c([N+](=O)[O-])n3)o2)c(OC)c1C | i | 11 | i | i
COc1cccc(-c2nc(NCc3cccnc3)c3ccccc3n2)c1O | i | 11.0 | i | i
Cc1c([N+](=O)[O-])cc(C(=O)Nc2ccc3ncccc3c2)cc1[N+](=O)[O-] | i | 9.5 | i | i
COC1Cc2ccccc2N(C(=O)N2CCN(CCO)CC2)c2ccccc21 (configuration not stated) | i | 14 | i | i
Cc1ccc(NC(=O)Cn2c(O)c(N=NS(=O)(=O)c3ccc(C)cc3)c3ccccc32)cc1 | 52.9 | i | i | i
COc1cc(C)ccc1OCCOCCOc1cccc2ccc(C)nc12 | i | 8.7 | i | i
O=C(Nc1ccc(Br)cc1)Nc1cnccn1 | i | i | i | i
O=C1c2ccccc2C(=O)N1CC1c2ccccc2CCN1C(=O)C1CCCCC1 (configuration not stated) | i | i | i | i
COc1ccc(-c2cc(C(=O)N3CCCCCC3)c3ccccc3n2)cc1 | i | i | i | i
Cc1ccc(C(=O)Nc2nc(-c3ccccn3)cs2)cc1S(=O)(=O)N1CCOCC1 | i | i | i | i
Cc1cc(C(=O)COC(=O)c2ccc(O)cc2O)c(C)n1C(C)C | i | i | i | i
CC(C)N(C(=O)CSc1nc2ccccc2n1Cc1ccccc1)C(C)C | i | 10.0 | i | i
CC1=C/C(=C(\c2cc(C)c(O)c(Br)c2)c2ccccc2S(=O)(=O)O)C=C(Br)C1=O | 28 | i | i | i
NN=C1c2ccccc2C(=O)C1C(=O)C(c1ccccc1)c1ccccc1 (configuration not stated) | i | i | i | i
O=C(NNC(=O)c1ccc(Br)s1)c1ccc(F)c(S(=O)(=O)N2CCOCC2)c1 | i | i | i | i
CC(=O)Nc1ccc(NC(=O)COc2cccc3c2OC(C)(C)C3)cc1 | i | i | i | i
SMILES | MOR-DOR inv ag | HTR5A ag ctr | HTR5A inv ag | OPRM1-OPRD1 ag
O=C(NCc1ccccn1)c1ccccc1OCc1ccc(Cl)cc1Cl | i | i | i | i
CC(C)CCOc1ccc(C2(C)NC(=O)NC2=O)cc1 (configuration not stated) | i | i | i | i
O=C(/C=C/C(Cl)(Cl)Cl)Nc1ccc(Cl)cc1 | i | 16.5 | i | 18.1
O=C1CC2C(CCC23OCCO3)c2ccc3ccccc3c21 (configuration not stated) | i | i | i | i
O=C(NNC(=S)NC(=O)c1ccc(F)cc1)c1ccncc1 | i | i | i | i
O=C(O)CC(Cc1ccc(Cl)cc1)C(=O)Nc1ccccc1 (configuration not stated) | i | 10.1 | i | i
Cc1ccccc1C(=O)O/N=C(\N)c1ccc([N+](=O)[O-])cc1 | i | 9.3 | i | i
O=c1oc(-c2cccs2)nc2ccccc12 | i | 13.8 | i | i
CON(C)C(=O)CC(CNC(=O)OC(C)(C)C)c1ccc(Cl)cc1 (configuration not stated) | i | i | i | i
Cc1nc2ccccc2n1S(=O)(=O)c1ccc(S(=O)(=O)N2CCCCCC2)cc1 | i | 14 | i | i
O=C(OCC(=O)N1CCc2ccccc21)c1n[nH]c(=O)c2ccccc12 | i | 12.6 | i | i
Cc1cc(N2O[C@H]3C=C[C@@H]2C3)no1 | i | i | i | i
COc1ccccc1N(C(=O)CCl)c1cn(C(C)=O)c2ccccc12 | i | 39.0 | i | 50.5
CC(C)Oc1ccc(C(=O)Nc2ccc(Cl)c(S(=O)(=O)Nc3ccc(Cl)cc3)c2)cc1 | i | 12.4 | i | i
CC1(C(=O)Nc2cccc(-n3cnnn3)c2)Cc2ccccc2C(=O)O1 (configuration not stated) | i | i | i | i
CC(OC(=O)c1cc(=O)c2cc(Cl)ccc2o1)C(=O)N1CCCC1 (configuration not stated) | i | i | i | i
Cc1ccc2nc(NC(=O)CSCc3ccccc3)sc2c1 | i | 10 | i | i
COc1ccc(N(C(=O)CCl)C(C(=O)NC2CCCCC2)c2cccnc2)cc1 (configuration not stated) | i | i | i | i
CC1CN(CCOc2ccccc2C(C)C)CC(C)O1 (configuration not stated) | i | i | i | i
CN(C)CCCN(C(=O)c1ccc(N2C(=O)CCC2=O)cc1)c1nc2c(F)cccc2s1 | i | 13.3 | i | i
CC(=O)c1ccc(OCCCOc2cccc3cccnc23)cc1 | i | i | i | i
N/C(=N\OC(=O)c1ccc(Cl)cc1)c1ccccn1 | i | i | i | i
CCOC(=O)C(=CNc1cc(C)nn1-c1ccc(Cl)cc1)C(=O)OCC | i | 10 | i | i
Cc1ccc(NC(=O)c2cc(-c3ccc(F)cc3)on2)cc1C | i | i | i | i
Cc1ccc2[nH]c3c(=O)n(CC(=O)N4CCN(C)CC4)ncc3c2c1 | i | i | i | i
CCCCNc1c(-c2ccc(OC)c(Sc3ccc(OC)cc3)c2)nc2ccccn12 | i | 11.1 | i | i
Cc1ccc(NC(=O)c2ncn(CCCNCC(C)c3ccccc3)n2)cc1C (configuration not stated) | i | i | i | i
O=C(Nc1nc(-c2cccs2)cs1)c1ccc(Cl)s1 | i | 13.9 | i | i
Cc1ccc(Nc2cc(C)nn2-c2nc(C)cc(=O)[nH]2)cc1 | 55 | i | i | i
